The record followed here is PubChem BioAssay AID1347383 (Zoeller Lab, School of Medicine, Boston University, 2020).

The source made the active and inactive calls.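 How the source made its calls: active means cell survival after UV exposure 2 SD above solvent-only control wells at 10 µM, confirmed on one or two repeats; inactive means the rest.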

The assay in a line: cell survival after pyrene fatty acid photosensitization – ZR-82 cells, Analyticon library, screen 2, phospholipid biosynthesis inhibitor project, primary screen (AID 1347383).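 Further: survival reflects blocked phospholipid synthesis cutting uptake of the phototoxic fatty acid; compound and fatty acid exposure 3 h then viability read next day.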 The note with it: ZR-82 CHO cells, pyrene-fatty acid UV killing, CellTiter Blue; at 10 µM; peroxisome-deficient CHO-K1 variant; with DGAT-1, DGAT-2 and ACAT inhibitors. Background: Resazurin is reduced to fluorescent resorufin, in cell work by metabolically active cells.
For the compound `COc1cc2ccc(=O)oc2cc1OC`, the outcome was inactive.

Regarding `CC(=O)OC1C(=O)C2C3OCC4=C3[C@@](C)(CC[C@@H]4O)CC[C@]2(C)[C@H]1C(C)C` (stereo not given in full), the outcome was inactive.

Regarding `CCCC(O)C1OCC2=C1C(O)C1OC1C2O` (stereo not given), the result was inactive.

On to `CC1(C)C(=O)C=CC2(C)C1CC(O)C1(C)C3=CCC(c4ccoc4)C3(C)CCC21` (stereo not given), for which the outcome was inactive.

In the case of `COc1cc(OC2O[C@H](CO)[C@@H](O)[C@H](O)[C@H]2O)c2c(=O)c(-c3ccc(O)cc3)coc2c1` (stereo not given in full), the outcome was inactive.

Consider `C/C1=C\CCC2=CC(OC2=O)C(C)(C)/C=C\C1=O` (stereo not given), for which the result was inactive.

Regarding `C=C1C(=O)O[C@@H]2C=C(C)[C@@H]3CC[C@@](C)(O)[C@@H]3C[C@H]12`, the result was inactive.

As for `O=c1ccc2cc(O)c(O)cc2o1`, the outcome was inactive.

For `COc1cc(CC(C)C(C)Cc2ccc(O)c(O)c2)ccc1O` (stereo not given), the outcome was inactive.

For the compound `CCC(C)C1NC(=O)C(C)NC1=O` (stereo not given), the outcome was inactive.

As to `COc1cc2c(cc1O)C(=O)CC1C(C)(C)C(=O)CCC21C` (stereo not given), the result was inactive.

Regarding `O=C1C(c2[nH]c3ccccc3c2O)=Nc2ccccc21`, the outcome was inactive.

With `C=CC(C)(C)c1cc2cc3c(cc2oc1=O)OC(C(C)(C)OC(C)=O)C3` (stereo not given), the outcome was inactive.

On to `C=C1CCc2occ(C)c2[C@H]2[C@H]1[C@@]13O[C@@]1(C[C@@H](C)[C@H]3OC(C)=O)[C@H]1O[C@@]21C`, for which the result was inactive.

Turning to `O=c1c(-c2ccc(O)cc2)coc2cc(O)ccc12`, the outcome was inactive.

On to `COc1cc(O)cc2c1C(=O)CC(c1ccccc1)O2` (stereo not given), for which the result was inactive.

For `CC1=C(CCCCC(=O)O)COC1=O`, the result was inactive.

For the compound `COc1ccc(C(O)C(C)OC2OC(CO)C(O)C(O)C2O)cc1` (stereo not given), the outcome was inactive.

For the compound `COC(=O)/C=C/C1(O)C=CC(=O)C=C1`, the result was inactive.

Consider `CC(=O)CCCCCCc1ccc2c(c1)OCO2`, for which the outcome was inactive.

Turning to `CC(C)=CCCC1=CC(=O)OC1O` (stereo not given), the outcome was inactive.

With `CCCCCCCCCCCCCCCCC1C(=O)OC(C)C1OC` (stereo not given), the result was inactive.

For the compound `COc1cc(C2OC(c3ccc(O)c(OC)c3)C(C)C2C)ccc1O` (stereo not given), the outcome was active.

For `COc1ccc(-c2coc3cc(O)cc(O)c3c2=O)cc1`, the outcome was inactive.

In the case of `COc1cc(=O)oc(C(C)C(C)O)c1CO` (stereo not given), the outcome was inactive.

For the compound `CC1=C2C[C@H]3O[C@@]3(C)CCC3O[C@@]3(C)C[C@@]2(O)OC1=O` (stereo not given in full), the result was inactive.

In the case of `COC(=O)/C=C(\C)CCC1(C)C(C)CCC2(C)C(C)=CC(=O)CC21` (stereo not given), the outcome was inactive.

Turning to `CC(=O)c1ccc(O[C@@H]2O[C@H](CO)[C@@H](O)[C@H](O)[C@H]2O)cc1`, the outcome was inactive.

As for `COc1cc(O[C@@H]2O[C@H](CO)[C@@H](O)[C@H](O)[C@H]2O)cc(OC)c1OC`, the outcome was inactive.

For `CC1NC(=O)c2ccccc2NC1=O` (stereo not given), the outcome was inactive.

For the compound `C=C(C=O)[C@]1(O)C[C@@]2(C)C(=CC1=O)C=C[C@H](OC(=O)/C=C/C=C/[C@H](C)CC)[C@@H]2C`, the result was inactive.

For the compound `COC1OC(OC)C(O)(CC/C=C(\C)CC/C=C(\C)C(=O)O)C1O` (stereo not given), the result was inactive.

With `C/C=C/c1ccc2oc(-c3ccc(O)c(OC)c3)c(C)c2c1`, the outcome was inactive.

For the compound `O=C(/C=C/c1ccccc1)c1ccccc1O`, the result was inactive.

Turning to `C/C=C(/C)C(=O)OC1C2OC2C2(CO2)C2C3OC(=O)C(C)C3CCC12C` (stereo not given), the outcome was inactive.

Turning to `Oc1cc(O)c2c(c1)O[C@H](c1ccc(O)c(O)c1)[C@H](O)C2`, the result was inactive.

For `C=C[C@H]1CN2CC[C@H]1C[C@@H]2C(O)c1ccnc2ccc(OC)cc12` (stereo not given in full), the result was inactive.

On to `CC1=CC2=C(C(=O)OC2O)C(O)C2CC(C)(C)CC12` (stereo not given), for which the result was inactive.

Take `O=C(O)COC(=O)CCCCCCCO`: the result was inactive.

For the compound `CC1(C)C=Cc2c(c3ccccc3[nH]c2=O)O1`, the outcome was inactive.
